Rows were chosen to be rich in hits. Some 3.5% of all compounds tested hit in one or more screens of this group.
TEAD-YAP block: TEAD-YAP interaction inhibition, primary screen, TEAD-YAP interaction inhibitor project, luminescence, HEK-TIYL cells. TEAD-Gal4/YAP UAS-luciferase luminescence. inhibition, % at 9.12 µM. 1.4% of 640,000 active. AID 1259422, 2018; in the data active = inhibition above about 32%;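 note: 0% = median of test compound wells and 100% = reference inhibitor wells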
FBW7 activator: FBW7 E3 ligase activators, primary screen, biochemical, AlphaScreen, human | F-box/WD repeat-containing protein 7 (Homo sapiens), Q969H0 | AlphaScreen FBW7–phospho-cyclin E peptide binding, activator screen | normalized activity (activation), % at 26.1 µM | 0.13% of 650,000 active; in the data active = normalized activity above about 1.9%;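 note: purified mutant Fbw7 with reduced substrate affinity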
MITF primary: MITF inhibitors, primary screen, biochemical, AlphaScreen, human | AID 1259374, 2018 | inhibition, % at 2.6 µM | Microphthalmia-associated transcription factor (Homo sapiens), O75030 | AlphaScreen MITF homodimerization, bead proximity signal | 0.91% of 650,000 active; in the data active = inhibition above about 50%;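 note: 0% = vehicle wells with protein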
GPR151 activ: activators of human GPR151, primary screen, cell-based, PathHunter beta-arrestin, luminescence; G-protein coupled receptor 151 (Homo sapiens), Q8TDV0; PathHunter beta-arrestin GPR151 cells; activation, % at 11.2 µM; 1% of 650,000 active; AID 1508602, 2020; in the data active = activation above about 4.9%;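 note: 0% = median of compound wells and 100% = cells with positive control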
GPR151 conf act: GPR151 activators, triplicate retest, confirmation, cell-based, PathHunter beta-arrestin, luminescence; shares compounds with GPR151 activ; 6,700 tested, under 10 active; AID 1508609, 2020; GPR151 PathHunter beta-arrestin cells, 90 min; % of EA-reagent control over plate median; activation, % at 11.2 µM;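 active = mean percent activation across replicates above the confirmation screen cutoff of 4.91%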
GPR119 counter: GPR119 activators in beta-arrestin cells, counter-screen for GPR151 activator project, cell-based, PathHunter beta-arrestin, luminescence, triplicate | 90 min; 0 = compound-well median, 100 = enzyme-acceptor control | shares compounds with GPR151 activ | 0.3% of 6,700 active | activation, % at 11.2 µM;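 active = mean percent activation in the counterscreen above 29.09%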;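 note: counterscreen on off-target GPR119 to flag nonselective hits from the GPR151 activator screen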
Target sequence (Q8TDV5 whole entry, looked up): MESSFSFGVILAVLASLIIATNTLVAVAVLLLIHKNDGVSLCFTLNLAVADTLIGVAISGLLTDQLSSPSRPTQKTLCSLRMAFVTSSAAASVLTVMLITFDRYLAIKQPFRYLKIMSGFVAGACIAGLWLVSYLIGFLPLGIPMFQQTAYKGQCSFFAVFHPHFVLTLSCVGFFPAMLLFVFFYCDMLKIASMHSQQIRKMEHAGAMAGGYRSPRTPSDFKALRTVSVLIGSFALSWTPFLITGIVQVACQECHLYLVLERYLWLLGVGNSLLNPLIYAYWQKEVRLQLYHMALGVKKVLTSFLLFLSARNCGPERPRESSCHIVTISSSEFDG
Active calls of the source: *; nt = not tested or not shown; ! = repeats disagree.

SMILES	TEAD-YAP block	FBW7 activator	MITF primary	GPR151 activ	GPR151 conf act	GPR119 counter
COc1ccc(CC(=O)NNC(=O)c2ccc(Cl)cc2)cc1OC	4.5	0.0	16.0	5.3*	-0.4	11.2
COc1cc(/C=N/N=C2\NC(=O)C(CC(=O)O)S2)ccc1OCC(=O)O (stereo unspecified)	1.1	-0.2	9.5	0.4	nt	nt
Cc1cccnc1NC(=S)NC(=O)c1cccc(Cl)c1	-76.7	0.0	2.6	5.0*	1.3	14.8
CCOC(=O)CSC1=C(C#N)C(c2ccco2)C(C(=O)Nc2ccccc2)=C(C)N1 (stereo unspecified)	-7.8	1.2	-2.9	5.0*	0.6	-1.2
CCOC(=O)C1=C(C)N=c2s/c(=C\c3ccccc3OCc3ccc(Cl)cc3)c(=O)n2C1c1ccc(OC)c(OC)c1 (stereo unspecified)	-2.2	-0.1	-2.5	2.9	nt	nt
Cc1cc2c(cc1S(=O)(=O)Nc1ncccc1C)OCCN2C	-3.6	-0.2	4.0	6.3*	0.3	-0.2
O=C(COC(=O)c1cc([N+](=O)[O-])ccc1NCCO)Nc1ccc(F)cc1F	-17.1	-0.1	-0.7	5.6*	0.2	-5.1
O=C1CCC(C(=O)Nc2cc(F)cc(F)c2)=NN1	8.6	0.0	-3.1	6.4*	1.0	6.0
CN1CCN(C2=Nc3c(Cl)cc(Cl)c4cccc2c34)CC1	-9.8	-0.1	-1.8	11.8*	1.4	-0.8
COc1ccc(Cn2c(=O)[nH]c3c(C(N)=O)nc(-c4ccc(C)c(C)c4)nc32)cc1	-11.2	0.6	1.1	5.0*	0.8	7.5
O=C(NCCc1ccc(O)cc1)c1csc(-c2cccs2)n1	-3.1	0.0	35.9	6.4*	0.2	4.6
CC(C)(C)c1ccc(OCC(O)CS(=O)Cc2ccccc2)cc1 (stereo unspecified)	0.4	0.0	0.5	5.4*	0.2	5.5
CN(C)CCNC(=O)Nc1ccccc1	-3.8	0.4	-12.5	1.1	nt	nt
CCCCOc1ccc(-c2nnc(-c3ccc(-c4ccccc4)cc3)o2)cc1	2.0	-0.1	4.8	5.5*	0.0	-9.8
CCN(CC)c1nc(NCc2nc3ccccc3[nH]2)nc(Nc2nc3ccccc3n2C)n1	-0.8	0.0	-15.6	-0.4	nt	nt
O=C1CCCC2=C1C(c1ccncc1)Nc1ccc(C(=O)c3ccccc3)cc1N2 (stereo unspecified)	24.5	0.0	-11.1	0.4	nt	nt
COC(=O)C1=C(C(=O)OC)[C@@H]2N(C)c3ccccc3[C@@]23CCC(=O)N(CCCOC(C)C)C3=N1	nt	0.1	-4.2	7.2*	-0.9	-6.9
COc1ccc(-c2[nH]ncc2CN[C@@H]2C[C@@H](C(=O)NC(C)C)N(Cc3ccccc3)C2)cc1	-1.5	-0.3	8.0	5.7*	0.3	-3.8
CC(C)CC1NC(=O)N(CC(=O)Nc2cccc(I)c2)C1=O (stereo unspecified)	0.2	0.0	-4.4	8.8*	1.4	5.3
CCCCOc1ccc(C(=O)Nc2c(C(N)=O)oc3ccccc23)cc1	3.8	0.2	8.4	-1.8	nt	nt
COc1ccc(/C=C/C(=O)NC(N)=S)cc1	-43.7	0.5	9.0	0.8	nt	nt
COc1ccc(NC(=O)CN(C)S(=O)(=O)c2ccc(Cl)cc2)cc1Cl	6.2	0.2	0.2	10.2*	0.0	-5.6
COC(=O)c1ccc(CN2CCC(c3nc4ccccc4[nH]3)CC2)cc1	4.3	1.2	23.1	-0.9	nt	nt
CNS(=O)(=O)c1cccc(C(=O)OCC(=O)c2cc3ccccc3o2)c1	-4.7	0.1	-9.0	0.7	nt	nt

Source: PubChem
